# ASM inhibitor: human S-ASM enzyme inhibition | AID 504937 | Potency, µM (titrated, usually from 57.5 µM), inactives show at the top dose activity change, negative = inhibition, hits mostly inhibitors | P17405 | placental ASM, HMU-PC fluorogenic substrate, 60 min | 340,000 tested, 0.006% active
#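 Fluorescence read-out (Ex 386 nm, Em 447 nm) after stopping the reaction at pH 10. Enzyme: ASM from human placenta; substrate HMU-PC0, 9 uM final; 60 min, 37 °C. Compound preincubation 10 min, ambient temperature.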
# Tb PFK inh: T. brucei PFK enzyme inhibition; O15648; T. brucei PFK, ADP-Glo luminescence; Potency, µM (top dose mostly 57.5 µM), without a hit: at the top dose activity, negative = inhibition, most hits filed as inhibitors; 330,000 tested, 0.17% active; AID 485367;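 note: 0% = uninhibited 1x PFK enzyme wells and -100% = no-enzyme wells; nearly all actives have a fitted effect of over 60% in size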
#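 Compounds were pin-transferred as a titration series up to 57 uM into substrate buffer (0.5 mM F6P, 0.1 mM ATP, pH 8.0), then 1.25 nM PFK was added and reactions ran 45 min before ADP-Glo detection.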
# VDR inhibitor: vitamin D3 receptor (human) inhibition | P11473 | VDR-SRC2-3 peptide fluorescence polarization, 2 h | Potency, µM, without a hit: max response, negative = inhibition, hits mostly inhibitors | 400,000 tested, 0.93% active; note: % is set by controls: 0 for no effect and ±100 for the full control effect
#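 Two reagent solutions held at 4 deg C in the dark were dispensed, compounds pinned at 23 nl, and the mixture incubated 2 h at room temperature. Read-out: fluorescence polarization of VDR–SRC2-3 peptide binding.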
# PLK1 PBD block: blocks phosphopeptide binding to human PLK1 polo-box domain; Potency, µM, for the others: max response, negative = inhibition, usual class: inhibitors; Plk1 PBD binding of FITC phosphopeptide, fluorescence polarization; 360,000 tested, 2.8% active; note: series mostly up to about 57 µM; % is set by controls: 0 for no effect and ±100 for the full control effect; nearly all actives have a fitted effect of over 65% in size
# Pin1 inh: human Pin1 inhibition. Q13526. AID 504891. Pin1 FP peptide displacement, HiFluor488, 10 min. Potency, µM (doses to about 115 µM), inactives show top-dose activity, negative = inhibition, hits mostly inhibitors. 390,000 tested, 0.009% active; active = well fitted inhibition curve with a large enough effect in the polarisation, with a control signal flat, not every such curve was filed as active; inconclusive = small, poorly fitted or top-dose-only effect, or effect the other way, or a change in a side signal; inactive = no such curve, though single readings can be large or run the other way; the % refers to the polarisation; note: % is set by controls: 0 for no effect and ±100 for the full control effect
# TDP1 inh: blocks human tyrosyl-DNA phosphodiesterase 1. Q9NUW8. recombinant TDP1, AlphaScreen DNA substrate cleavage. Potency, µM (titrated, usually from 130 µM), for the others: top-dose activity change, negative = inhibition, actives largely listed as inhibitors. 350,000 tested, 0.28% active. AID 485290; note: % is set by controls: 0 for no effect and ±100 for the full control effect; nearly all actives have a fitted effect of over 40% in size
# Target sequence (Q9NUW8 whole entry, looked up): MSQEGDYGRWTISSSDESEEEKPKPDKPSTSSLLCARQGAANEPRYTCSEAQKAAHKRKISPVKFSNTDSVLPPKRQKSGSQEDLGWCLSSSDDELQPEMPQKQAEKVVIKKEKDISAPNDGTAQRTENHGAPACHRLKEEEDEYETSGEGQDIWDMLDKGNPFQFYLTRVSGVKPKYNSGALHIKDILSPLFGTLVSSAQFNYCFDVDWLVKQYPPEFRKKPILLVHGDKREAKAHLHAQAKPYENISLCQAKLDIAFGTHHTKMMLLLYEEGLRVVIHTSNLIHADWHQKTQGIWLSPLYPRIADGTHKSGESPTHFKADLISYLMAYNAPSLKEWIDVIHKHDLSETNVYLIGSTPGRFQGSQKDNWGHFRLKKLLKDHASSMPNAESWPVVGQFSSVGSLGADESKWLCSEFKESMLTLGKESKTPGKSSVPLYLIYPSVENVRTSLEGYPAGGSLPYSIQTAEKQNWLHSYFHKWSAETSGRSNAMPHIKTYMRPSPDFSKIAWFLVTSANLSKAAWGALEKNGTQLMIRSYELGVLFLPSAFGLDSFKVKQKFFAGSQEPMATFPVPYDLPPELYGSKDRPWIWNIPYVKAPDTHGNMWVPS
#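 Enzyme-compound mixtures sat 15 min at room temperature, followed by a 5 min reaction with 15 nM final substrate and 10 min with AlphaScreen beads. Recombinant human Tdp1 was used at 1 nM final.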
# * hit, by the source's call; i = inactive; u = inconclusive; x = no result given; ! = repeats disagree; [ ] = remark or other dose. Only some compounds are listed: those with a hit (about 3.1% of all), similar ones and a draw of the others. Unless noted, calls come from the whole dose curve; as a rule, active = well fitted curve in the direction sought with a large enough effect; inconclusive = small, poorly fitted or top-dose-only effect, or another doubt; inactive = no such curve, though single readings can be large; an effect the other way counts as inactive or inconclusive. Potency is the fitted concentration of half-maximal effect.
SMILES,ASM inhibitor,Tb PFK inh,VDR inhibitor,PLK1 PBD block,Pin1 inh,TDP1 inh
CCCCC(=O)Nc1ccccc1Oc1ccccc1,-3%,-1%,2%,-5%,u,-2%
COc1ccc(NC(=O)CCNS(=O)(=O)c2cccc3nonc23)c(OC)c1,-7%,-2%,11%,-6%,-6%,10%
Cc1ccc(NC(=O)Cn2c(O)c(N=NC(N)=O)c3ccccc32)cc1,-9%,1%,-3%,-1%,7%,1%
CCOC(=O)N1CCC(NC(=O)c2ccc3c(c2)N(Cc2ccccc2)C(=O)c2ccccc2S3(=O)=O)CC1,x,x,-21%,x,6%,-2%
Cc1sc(NC(=O)C2C3CCC(C3)C2C(=O)O)c(C(N)=O)c1-c1ccc(C(C)(C)C)cc1 (stereo unspecified),-16%,-7%,-21%,u,-11%,4%
Cc1ccccc1OCC(O)Cn1c(SC(C)C)nc2c1c(=O)[nH]c(=O)n2C (stereo unspecified),-1%,-8%,u,30µM*,2%,5%
CCOC(=O)c1ccc(N2C(=O)c3n[nH]c(-c4ccco4)c3C2c2ccc(OCC)cc2)cc1 (stereo unspecified),x,x,-4%,x,39%,9%
CC(C)(C)Cc1nnc(NC(=O)c2ccc3c(c2)OCO3)s1,4%,u,u,15µM*,0%,x
NC(=O)C1=CN(C2OC(COP(=O)(O)OP(=O)(O)OC[C@H]3O[C@@H](n4cnc5c(N)ncnc54)[C@H](OP(=O)(O)O)[C@@H]3O)C(O)C2O)C=CC1 (stereo partly specified),x,x,8%,x,x,x
O=C(NC1CCCC1)C(c1ccccn1)N(C(=O)c1csnn1)C1CCCCC1 (stereo unspecified),1%,3%,u,27µM*,-1%,0%
O=C(NCC1CCCO1)C(Cc1ccccc1)N1C(=O)C2C3C=CC(C4CC34)C2C1=O (stereo unspecified),3%,0%,u,11µM*,2%,-5%
O=C(COC(=O)/C=C/c1ccco1)NC1CCCCC1,0%,-17%,-17%,-5%,-14%,50µM*
CC1=NN(c2ccc(Br)cc2)C(=O)/C1=C/c1cccs1,u,0%,u,8.4µM*,-3%,8%
CCOc1ccc(NC(=O)CC2C(=O)N(c3cccc(OC)c3)C(=O)N2CCOC)cc1 (stereo unspecified),0%,2%,-27%,30µM*,1%,x
CCNc1nc(NCC)n2c(SCC(=O)Nc3ccc(Br)cc3F)nnc2n1,-1%,u,71µM*,13µM*,-5%,-1%
CCOc1ccc(S(=O)(=O)N2CCN(c3nc(-c4ccccc4)nc4ccccc34)CC2)cc1OCC,x,x,-21%,x,-1%,0%
Nc1cc(=O)[nH]c(SCC(=O)Nc2nc3ccc([N+](=O)[O-])cc3s2)n1,x,-4%,x,x,x,-4%
CCCC[C@@]1(C2CCCC2)Cc2cc(OCC(=O)O)c(Cl)c(Cl)c2C1=O,24%,-7%,50µM*!,-27%,u,8%[56.1 µM]
N#CC(C#N)=C1C=CC=CN1/C(=C\c1ccccc1)C(=O)c1cccs1,22%,1%,u,2.1µM*,u,5%
COc1ccccc1NS(=O)(=O)c1cc(NC(=O)c2ccccc2F)ccc1N1CCOCC1,-8%,-12%,-1%,27µM*,16%,-2%
CN1C(=O)N(C)c2ccc(C=O)c3cccc1c23,i,-3%,-5%,-16%,x,-3%
COc1ccc(CCn2c3c(c(=O)[nH]c2=S)CN(Cc2ccccc2)CN3)cc1OC,x,x,89µM*,x,9%,-1%
CN(C)c1ccc(-c2cc(Nc3ccc(F)cc3)ncn2)cc1,x,x,45µM*,x,x,x
CCc1sc(NC(=O)COC)nc1-c1ccccc1,3%,-4%,-2%,18µM*,-3%,-2%
COc1cccc(-c2nccc(NC3CCNCC3)n2)c1,x,x,5%,x,x,20µM*
SMILES,ASM inhibitor,Tb PFK inh,VDR inhibitor,PLK1 PBD block,Pin1 inh,TDP1 inh
O=C(c1ccc(S(=O)(=O)Cc2ccccc2F)c([N+](=O)[O-])c1)N1CCCCCC1,2%,0%,-10%,-2%,-10%,2%
O=[N+]([O-])c1ccc(O)c(C2=NNC(c3ccccc3F)C2)c1 (stereo unspecified),-5%,2%,79µM*,u,u,x
O=[N+]([O-])c1cnc2ccccc2c1,7%,-3%,-4%,-14%,u,1%
C=CCn1c(CNc2ccccc2)nnc1SCC(=O)N/N=C/c1ccc(O)cc1O,-2%,-1%,-23%,27µM*,-2%,8%
O=S(=O)(c1ccc(Cl)cc1)N1CCN(c2nc(-c3ccccc3)nc3ccccc23)CC1,x,x,-14%,x,-8%,1%
CCOc1ccc(C(O)(c2ccccc2)C(CN2CCCC2)c2ccccc2)cc1 (stereo unspecified),3%,2%,u,6µM*,-2%,x
CCC(NC(=O)CCc1ccccc1)c1ccccc1 (stereo unspecified),0%,2%,89µM*,-4%,-9%,-6%
COc1cc(OC)c(-c2sc(Nc3ccccc3)n[n+]2-c2ccc(F)cc2)cc1OC,8%,0%,-5%,-12%,-3%,x
Cc1cccc(CSc2cn(CC(=O)N3CCCCC3)c3ccccc23)c1,x,x,-2%,x,-8%,0%
O=S(=O)(NCCN1CCOCC1)c1ccc(F)c(Cl)c1,-1%,-16%,u,3.4µM*,1%,x
COc1ccc(N2C(=O)C3C(C2=O)C(C(=O)c2ccc(Cl)cc2)N2CCCC32)cc1 (stereo unspecified),-2%,7%,-7%,0%,u,11%
O=C(Nc1nnc(COc2ccc(Cl)cc2)s1)c1cccs1,5%,-3%,-14%,2.7µM*,6%,6%
CC(C)CCn1nc(C(=O)OCC(=O)NC(C)c2ccccc2)c2ccccc2c1=O (stereo unspecified),x,x,x,0%,x,x
CCc1ccc(-c2cn3c(n2)sc2cc(C(=O)NCCc4ccc(OC)cc4OC)ccc23)cc1,x,x,9%,x,-1%,3%
Cc1cc(C)cc(Nc2cc(C(=O)NC3CCC(C)CC3)c3ccccc3n2)c1 (stereo unspecified),x,x,-4%,x,u,-2%
Cc1sc(N/N=C/c2cc([N+](=O)[O-])ccc2O)nc1-c1ccccc1,-12%,-1%,u,15µM*,-4%,3%
CS(=O)(=O)N1CCN(c2ccc(Cl)cc2[N+](=O)[O-])CC1,1%,-2%,-8%,-1%,4%,0%
Cc1ccc(CSCc2ccc(C(=O)NCCc3ccc(Cl)cc3)o2)cc1,x,x,1%,x,0%,8%
COc1ccccc1N1CCN(C(=O)COc2cc(C)ccc2C)CC1,2%,-4%,40µM*,21µM*,-1%,4%
CCCc1c(C(=O)OCC)sc(N)c1C#N,2%,u,-11%,19µM*,16%,8%
O=C(O)/C=C/c1ccc(O)c(O)c1,20%,u,8%,-7%,-7%,-2%
